From the supplement of paper PMC6555819

Experiments:
Assay in all cases: PBM binding z-score (relative to random genomic background probes); higher = stronger binding; sequences stand for … in GC…GCGATTGACAGCGTAGAATGAAGG
[1] = system: FXR:RXRa (NR concentration 270 nM, RXRa partner concentration 90 nM)
How it was run: (§1)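 For binding z-scores, the reference was random background probes on custom Agilent 4×180K protein-binding microarrays. These arrays were incubated 1 h with ligand-free nuclear receptor dimers in PBS pH 7.4, 2% milk, 0.02% Triton X-100, 1 mM DTT, 0.2 mg/mL BSA and 0.4 mg/ml salmon testes DNA. Fluorescence was scanned after antibody detection of each partner (one per run) and regression-normalized.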

[2] = system: LXRa:RXRa (NR concentration 270 nM, RXRa partner concentration 90 nM)
How it was run: as §1

[3] = system: LXRa homodimer (NR concentration 270 nM)
How it was run: as §1

[4] = system: LXRb:RXRa (NR concentration 270 nM, RXRa partner concentration 90 nM)
How it was run: as §1

[5] = system: LXRb homodimer (NR concentration 270 nM)
How it was run: as §1

[6] = system: PPARa:RXRa (NR concentration 270 nM, RXRa partner concentration 90 nM)
How it was run: as §1

[7] = system: PPARg:RXRa (NR concentration 180 nM, RXRa partner concentration 90 nM)
How it was run: as §1

[8] = system: PPARg:RXRa 270nM:90nM, anti-RXR (NR concentration 270 nM, RXRa partner concentration 90 nM)
How it was run: as §1

[9] = system: PPARg:RXRa 30nM:10nM, anti-RXR (NR concentration 30 nM, RXRa partner concentration 10 nM)
How it was run: as §1

[10] = system: PPARg:RXRa 90nM:30nM, anti-RXR (NR concentration 90 nM, RXRa partner concentration 30 nM)
How it was run: as §1

[11] = system: PPARg:RXRa DBDmut IVT, anti-RXR (DBD mutation: RXRa K156A/R161A, NR concentration 270 nM, RXRa partner concentration 90 nM)
How it was run: as §1

[12] = system: PPARg:RXRa IVT, anti-PPARg (NR concentration 270 nM, RXRa partner concentration 90 nM)
How it was run: as §1

[13] = system: PPARg DBDmut IVT, anti-PPARg (DBD mutation: PPARg1 K132A/R137A, NR concentration 270 nM)
How it was run: as §1

[14] = system: PPARg homodimer (NR concentration 180 nM)
How it was run: as §1

[15] = system: PXR:RXRa (NR concentration 270 nM, RXRa partner concentration 90 nM)
How it was run: as §1

[16] = system: PXR homodimer (NR concentration 270 nM)
How it was run: as §1

[17] = system: RARa:RXR (NR concentration 270 nM, RXRa partner concentration 90 nM)
How it was run: as §1

[18] = system: RARa homodimer (NR concentration 270 nM)
How it was run: as §1

[19] = system: RARb:RXRa (NR concentration 270 nM, RXRa partner concentration 90 nM)
How it was run: as §1

[20] = system: PPARg DBDmut:RXRa IVT, anti-PPARg (DBD mutation: PPARg1 K132A/R137A, NR concentration 270 nM, RXRa partner concentration 90 nM)
How it was run: as §1

| Sequence | PBM binding z-score [1] | PBM binding z-score [2] | PBM binding z-score [3] | PBM binding z-score [4] | PBM binding z-score [5] | PBM binding z-score [6] | PBM binding z-score [7] | PBM binding z-score [8] | PBM binding z-score [9] | PBM binding z-score [10] | PBM binding z-score [11] | PBM binding z-score [12] | PBM binding z-score [13] | PBM binding z-score [14] | PBM binding z-score [15] | PBM binding z-score [16] | PBM binding z-score [17] | PBM binding z-score [18] | PBM binding z-score [19] | PBM binding z-score [20] |
| --- | --- | --- | --- | --- | --- | --- | --- | --- | --- | --- | --- | --- | --- | --- | --- | --- | --- | --- | --- | --- |
| CGAACTAGGTCACCAGGCCAGTGAAGAGGTTGGA | 4.08 | 2.41 | -0.125 | 1.44 | -0.76 | 5.2 | 8.64 | 7.15 | 4.02 | 6.44 | 8.23 | 8.8 | 0.89 | 2.25 | 1.18 | -0.53 | 2.73 | -0.334 | 4.22 |  |
| ATATGTAGATTAGGGTCATTCAGAAAGTAGGGAA | 4.07 | 3.39 | 0.828 | 4.21 | 1.27 | 4.91 | 3.51 | 3.48 | 1.4 | 2.69 | 1.94 | 2.96 | 1.38 | 2.2 | 3.84 | 1.24 | 4.48 | 1.28 | 2.92 |  |
| CGAACTAGGTCACCAGGACCGTGAAGAGGTTGGA | 3.87 | 2.36 | -0.1 | 1.5 | -0.339 | 4.88 | 8.27 | 6.8 | 4.02 | 6.42 | 8.24 | 8.31 | 0.567 | 1.94 | 1.19 | -0.498 | 2.08 | -0.00105 | 4.08 |  |
| ATATGTCGGTTAGGGTCATTCAGAAAGTAGGGAA | 4.73 | 3.97 | 1.11 | 4.09 | 2.21 | 4.78 | 3.57 | 3.71 | 1.57 | 3.07 | 2.03 | 3.18 | 2.25 | 3.91 | 4.88 | 2.06 | 5.07 | 1.86 | 3.32 |  |
| CGTCCAAGGTCAGCAGGTGAGTGAAAGCGACGTG | 5.14 | 3.02 | -0.383 | 2.08 | -0.689 | 4.13 |  | 3.7 | 0.511 | 2.24 | 2.8 | 3 | -0.746 | 3.15 | 2.41 | 0.206 | 3.32 | 0.593 | 4.87 | -0.33 |
| CCTTACGGGTCACGGTTATAGCACGGGTGGTACG | 5.96 | 4.01 | 0.000447 | 3.23 | -0.179 | 5.56 |  | 5.89 | 2.69 | 4.69 | 3 | 4.79 | -0.518 | 2.07 | 3.68 | -0.0861 | 4.84 | 0.629 | 4.37 | 0.0456 |
| CGAACTAGGTTAAAGGACAGTGAAAGGCGACGTA | -0.0523 | 0.122 | -0.254 | 0.129 | -0.736 | 3.82 | 7.8 | 7.53 | 7.49 | 8.79 | 6.46 | 6.45 | 0.461 | 1.11 | -0.281 | -0.159 | 0.0562 | -0.221 | 1.72 |  |
| TCTAGTTGGTCACGGAGGTCACACGCGACGGGTA | 3.47 | 3.74 | 2.9 | 3.14 | 0.904 | 3.95 |  | 4.08 | 3.3 | 3.9 | 2.46 | 4.38 | 1.9 | 3.12 | 4.55 | 1.5 | 4.54 | 1.78 | 3.87 | 1.06 |
| CGTCGAAGGTCAATGCTAGGTCAGTGAAAGCATT | 6.95 | 5.54 | 2.6 | 4.32 | 0.906 | 5.41 |  | 4.82 | 1.4 | 3.63 | 2.56 | 3.93 | -1.09 | 4.55 | 4.73 | 0.726 | 6.43 | 0.867 | 5.19 | -0.174 |
| ATCTCTAGGTAAATGTTCAGTGAATCCCGAGGAT | 0.0255 | -0.125 | -0.0436 | -0.389 | 0.584 | 0.133 |  | 1.01 | 0.602 | 0.967 | 2.02 | 1.64 | 0.892 | 0.258 | -0.0966 | 0.236 | 0.0149 | 0.709 | 0.211 | 1.6 |
| TCATATAGGTAATCAGGTGAAAGTCCGTAAGTTA | 1.07 | 0.945 | 0.314 | 0.96 | 0.374 | 2.68 |  | 4.24 | 4.28 | 4.2 | 5.4 | 5.17 | 1.86 | 1.32 | 0.832 | 0.68 | 1.14 | 1.28 | 0.56 | 1.73 |
| AGTCAAAGTTCATCTGGGTAACGTAAGATATGCT | 6.32 | 6.01 | 5.7 | 4.05 | 1.69 | 4.98 |  | 6.09 | 3.73 | 5.62 | 1.05 | 3.77 | 0.701 | 2.39 | 5.16 | 5.32 | 3.69 | 1.4 | 4.81 | 0.881 |
| CAAACTAGGTCAAAGGTCAAAGACGAGCCAACCA | 8.68 | 7.43 | 5.15 | 7.3 | 2.82 | 7.71 |  | 11.5 | 15.4 | 14.3 | 8.8 | 9.63 | 7.03 | 8.08 | 7.17 | 1.87 | 9.19 | 4.59 | 5.96 | 6.19 |
| CTAACTAGGTCACAGAGGTCAAAGTCCGTGCGTA | 7.38 | 6.55 | 7.37 | 6.19 | 2.21 | 6.62 |  | 8.54 | 7.16 | 9.04 | 8.94 | 9.17 | 5.22 | 4.09 | 6.74 | 12.1 | 7.31 | 3.9 | 5.32 | 7.21 |
| GATACAGGGTCAAGGCCAGAATACGCGTATTGAT | 6.98 | 4.25 | 0.231 | 4.25 | 0.223 | 5.84 |  | 5.74 | 2.61 | 4.58 | 2.36 | 4.04 | 0.396 | 2.82 | 3.9 | 0.4 | 4.79 | 0.95 | 4.6 | 0.884 |
